Screen size: about 1,300 compounds; about 1,000 (77%) were called active. Roughly 7% stayed inconclusive and do not appear here. The call rests on the fitted dose curve; in most records, active means well fitted inhibition curve with a large enough effect; inconclusive means small, poorly fitted or top-dose-only effect; inactive means no such curve, though single readings can be large or run the other way. So high a share suggests a set chosen from earlier hits. This is one part of the list.
test: qHTS of small molecules that selectively kill Giardia lamblia: Hit Validation.;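 further: viability measured as ATP content by luminescence so killing lowers signal; nearly all actives have a fitted effect of over 65% in size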; settings: Giardia lamblia trophozoite viability, dose-response; series mostly up to 38.3 µM; activity change, negative = killing: at the top concentration
In short: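 Luminescent ATP signal served as the viability read-out, measured 15-30 min after adding ATP detection reagent to trophozoites that had been incubated with compounds for 48 hrs at 37 deg C anaerobically at 100 cells/well.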
On the % scale 0 is the no-effect control and ±100 the full control effect; potency means the concentration at half of the fitted maximal effect.

Row | Compound | Potency | activity change, negative = killing
1 | O=C(N/N=C/c1ccc([N+](=O)[O-])o1)C1CCCC1 | 516 nM (active) | –
2 | N=NC(=O)c1ccccc1Nc1c(O)[nH]c2ccccc12 | 1030 nM (active) | –
3 | Cc1ccc(Nc2nc(=O)c3cc([N+](=O)[O-])ccc3s2)cc1 | 7290 nM (active) | –
4 | Cc1cc(C(=O)CCC(=O)NC(C)c2ccc(S(N)(=O)=O)cc2)c(C)s1 (stereo unspecified) | – | -28% (inactive)
5 | O=C(N/N=C/c1ccc([N+](=O)[O-])o1)C1CC1 | 1160 nM (active) | –
6 | COc1ccc(/C=C/c2ccc3ccccc3n2)c(OC)c1 | 2310 nM (active) | –
7 | Cc1nn(-c2nc3ccccc3[nH]2)c(=O)c2ccccc12 | 230 nM (active) | –
8 | COc1ccc(NS(=O)(=O)c2cc(NC(=O)c3ccc(=O)[nH]c3)ccc2C)cc1 | – | 7.37% (inactive)
9 | Cn1c(CNC(=O)c2ccccc2F)cc2ccccc21 | – | 11% (inactive)
10 | COc1ccc(-n2nc([N+](=O)[O-])c(=NCCc3ccccc3)n2O)cc1 | 1160 nM (active) | –
11 | CN(C)C(=O)CCc1ccc2c3c([nH]c2c1)[C@]1(CCC2CCCC2)[C@@H](C(=O)N2CCOCC2)C[C@H](CC(=O)NCCN2CCOCC2)C(=O)N1CC3 | – | -13.7% (inactive)
12 | Cc1cc(C)cc(NC(=O)c2ccc([N+](=O)[O-])o2)c1 | 1030 nM (active) | –
13 | O=C1CSC(c2ccc(F)cc2)N1c1c(F)cccc1F (stereo unspecified) | – | -0.629% (inactive)
14 | CC(=O)c1ccc(NC(=O)CSc2ccsc2[N+](=O)[O-])cc1 | 918 nM (active) | –
15 | CCN1/C(=C\c2ccc3ccccc3[n+]2CC)Sc2cc(C)ccc21 | – | -1.8% (inactive)
16 | CCN1C[C@@H]2[C@@H]3C(=O)N(C)C(=O)[C@@H]3[C@](C)(C1=O)N2C(=O)c1ccc(Cl)c(Cl)c1 | – | -11.8% (inactive)
17 | O=C(Nc1cc([N+](=O)[O-])c2[nH]c(=O)c3ccccc3c2c1)C(F)(F)F | 1030 nM (active) | –
18 | O=C(CSc1ccsc1[N+](=O)[O-])NCc1ccccc1 | 1160 nM (active) | –
19 | COc1cc(C(=O)/C=C/c2cccnc2)c([N+](=O)[O-])cc1OC | 4600 nM (active) | –
20 | Cc1cnc([N+](=O)[O-])n1CCOC(=O)NC(=O)c1ccc(C(F)(F)F)cc1 | 259 nM (active) | –
21 | O=C(Cc1ccc(-n2c(=O)c3sccc3n(CC(=O)Nc3ccccc3)c2=O)cc1)NCc1ccco1 | – | 15% (inactive)

Row | Compound | Potency | activity change, negative = killing
22 | CC(NC(=O)COc1cccnc1[N+](=O)[O-])c1ccc(F)cc1 (stereo unspecified) | 5790 nM (active) | –
23 | Cn1nc([N+](=O)[O-])nc1N1CCOCC1 | 326 nM (active) | –
24 | CN(C)S(=O)(=O)c1ccc(N2CCCC2)c(C(=O)N2CCN(c3ccc([N+](=O)[O-])cc3)CC2)c1 | 1830 nM (active) | –
25 | Cc1cc(C(=O)N/N=C/c2ccc(O)c([N+](=O)[O-])c2)n[nH]1 | 6500 nM (active) | –
26 | O=c1sc(N2CCN(c3ccc(F)cc3)CC2)nc2ccsc12 | – | -23.9% (inactive)
27 | CC(NC(=O)c1ccccc1F)c1nnc(SCC(=O)NC2CCCC2)n1C (stereo unspecified) | – | -17% (inactive)
28 | Cc1ccc(Nc2ccc([N+](=O)[O-])nc2[N+](=O)[O-])cc1 | 3260 nM (active) | –
29 | O=C(Nc1ccc(N2CCCC2)c(Cl)c1)c1ccc([N+](=O)[O-])o1 | 1830 nM (active) | –
30 | COc1ccc(-n2nc([N+](=O)[O-])c(=NCCCN3CCCC3=O)n2O)cc1 | 2050 nM (active) | –
31 | O=C(Nc1ccccc1)Nc1ccc(C(=O)N2CCCC2)cc1 | 5790 nM (active) | –
32 | Cc1ncc([N+](=O)[O-])n1CCOC(=O)Nc1ccc([N+](=O)[O-])cc1 | 146 nM (active) | –
33 | COc1ccc(C(=O)C(C)OC(=O)CNC(=O)C2CCCCC2)cc1 (stereo unspecified) | 4600 nM (active) | –
34 | CCn1c(=NC(=O)c2cccc(N3C(=O)CCC3=O)c2)sc2c(OC)ccc(OC)c21 | 2310 nM (active) | –
35 | O=C(NCc1cccnc1)c1ccc([N+](=O)[O-])o1 | 1160 nM (active) | –
36 | Fc1cc2[nH]cnc2cc1Cl | – | -8.27% (inactive)
37 | COc1ccc2oc(C(=O)OC(C)C(=O)NCc3ccccc3)c(C)c2c1 (stereo unspecified) | – | -21.9% (inactive)
38 | Cc1ncc([N+](=O)[O-])n1CCOC(=O)Nc1ccc(Cl)c(Cl)c1 | 230 nM (active) | –
39 | COc1ccc(NC(=O)OCCn2c([N+](=O)[O-])cnc2C)cc1 | 650 nM (active) | –
40 | CN(C(=O)c1cccc(NC(=O)Cc2ccc(NC(=O)C3CCN(C(=O)c4ccccc4)CC3)cc2)c1)C1CC1 | – | 4.59% (inactive)
41 | O=[N+]([O-])c1ccc(Oc2cccc(Br)c2)c2ccncc12 | 2050 nM (active) | –
42 | COc1ccc(-c2coc3cc(O)ccc3c2=O)cc1 | 1160 nM (active) | –

Row | Compound | Potency | activity change, negative = killing
43 | COc1ccc(C2=NCCn3c2c2ccc(C(F)(F)F)cc2[n+]3[O-])cc1 | 72.9 nM (active) | –
44 | CN(C)/[N+]([O-])=N/Oc1ccc([N+](=O)[O-])cn1 | 2590 nM (active) | –
45 | Nc1c(Cl)cc(C2=NCCn3c2c2ccc(C(F)(F)F)cc2[n+]3[O-])cc1Cl | 163 nM (active) | –
46 | Cc1cc(C2=NNC(=NC3CC3)SC2)c(C)n1-c1ccccc1F | 1450 nM (active) | –
47 | O=C(c1ccco1)N1CCN(Cc2cc(=O)c(OCc3ccc([N+](=O)[O-])cc3)co2)CC1 | 183 nM (active) | –
48 | COc1ccc(-n2nc([N+](=O)[O-])c(=NCCc3ccc(Cl)cc3)n2O)cc1 | 1450 nM (active) | –
49 | COc1ccc(NS(=O)(=O)c2ccc3oc4ccccc4c3c2)cn1 | – | -13.8% (inactive)
50 | O=C(Nc1ccc(-c2cn3ccccc3n2)cc1)c1ccco1 | 8180 nM (active) | –
51 | O=C(CCN=C1NS(=O)(=O)c2ccccc21)OCC(=O)c1ccc(F)c(F)c1 | – | 5.94% (inactive)
52 | O=C(NCc1ccco1)NC(=O)c1csc([N+](=O)[O-])c1 | 1630 nM (active) | –
53 | Cc1cc(N2CCN(C)CC2)nc2ccc(NC(=S)N3CCN(c4cccc(Cl)c4)CC3)cc12 | 1160 nM (active) | –
54 | COC(=O)[C@]1(C)N[C@H](CN(C)S(=O)(=O)c2ccc(-c3ccccc3)cc2)[C@@H]2C(=O)N(Cc3ccccc3)C(=O)[C@@H]21 | – | -4.41% (inactive)
55 | COc1cc(/C=C/C(=O)c2ccc3c(c2)OCCO3)cc(OC)c1OC | 7290 nM (active) | –
56 | COC(=O)c1ccccc1NC(=O)N1c2ccccc2Sc2ccccc21 | 918 nM (active) | –
57 | COc1ccc(/C=N/Nc2cc(C)nc3c(C)cccc23)cc1 | 818 nM (active) | –
58 | O=C(O)C1CCCN1S(=O)(=O)c1ccc(Br)cc1 (stereo unspecified) | – | 1.98% (inactive)
59 | O=C(Nc1ccc(C(=O)O)cc1)/C(=C\C=C\c1ccccc1)NC(=O)c1ccccc1Cl | 6500 nM (active) | –
60 | Cc1ccnn1CC(=O)N/N=C/c1ccc([N+](=O)[O-])s1 | 3650 nM (active) | –
61 | O=C(Nc1ccc(Cc2ccncc2)cc1)c1ccc([N+](=O)[O-])o1 | 1160 nM (active) | –

— PubChem BioAssay AID588397 (National Center for Advancing Translational Sciences (NCATS), 2011)
